# Results reported in paper PMC5540273 (PLoS ONE, 2017).
# Test system: ACVRL1
# Details: concentration: 1 μM, replicates: in singlicate; n = 1
# 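Also: KINOMEscan kinase panel screen.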
row,Structure (SMILES),%Inh [%]
1,COc1cccc(NC(=O)NCCNc2ccnc(Nc3ccc(F)cc3)n2)c1 [GSK1379879],0
2,CS(=O)(=O)c1cccc(CNc2nc(Nc3ccc4c(c3)CCC(=O)N4)ncc2C(F)(F)F)c1,0
3,c1ccc(Oc2ccc(Nc3ccnc4cc(-c5ccc(CN6CCCCC6)o5)ccc34)cc2)nc1 [GW567143],0
4,COC(=O)Nc1nc2cc(Oc3ccc(NC(=O)Nc4cccc(SC)c4)cc3)ccc2[nH]1.Cl [GW697999],0
5,Nc1ncc(-c2ccc3nccc(-c4ccncc4)c3c2)cc1S(=O)(=O)N1CCCCC1 [GSK1693850],37
6,Cc1ccc(-c2ccc3occ(-c4ccc(S(C)=O)cc4)c3c2)nn1 (stereo not shown),20
7,CC(C)NCC(Cc1ccccc1)NC(=O)c1cc(Br)c(-c2ccnc3[nH]ccc23)s1.Cl.Cl (stereo not shown) [GSK1383281],0
8,Cc1ccc(Nc2ccnc(Nc3ccc(C)c(F)c3)n2)cc1O.Cl [GW582868],62
9,Nc1cccc(-c2ccc3c(N)n[nH]c3c2)c1 [GSK2193613],0
10,CN1CCN(Cc2ccc(NC(=O)Nc3ccc(N(C)c4ccnc(Nc5ccc(CS(C)(=O)=O)cc5)n4)cc3)cc2)CC1.Cl [GW827654],57
11,Cc1ccc(NC(=O)c2ccc(Cl)c(Cl)c2)cc1-c1ccc(C(=O)Nc2ccncc2)cc1 [GSK1398460],0
12,CN(c1ccc(NC(=O)N2CCN(CCCN3CCOCC3)CC2)cc1)c1ccnc(Nc2ccc(CS(C)(=O)=O)cc2)n1.Cl [GW830899],0
13,CSc1ccc(NC2=C(c3ccc(Cl)cc3)C(=O)NC2=O)cc1 [SB-317658],23
14,O=C(Nc1n[nH]c2nc(-c3ccccc3)ccc12)C1CC1 [SB-708999],0
15,COc1cc(Nc2ccnc3cc(-c4ccncc4)ccc23)cc(OC)c1OC.Cl [GW494610],88
16,Cc1ccc(O)cc1Nc1ccnc2ccc(C(C)(C)C)cc12 [GW856805],1
17,Cc1ccc(NC(=O)c2ccnc(N3CCCCC3)c2)cc1-c1ccc(C(=O)NCC2CC2)cc1 [GW775610],0
18,Cc1cc(-c2ccnc(Nc3cccc(C#N)c3)n2)cc(C)c1O [GSK1440913],17
19,Cl.Cl.NCC(NC(=O)c1cc(-c2cccnc2)c(-c2ccnc3[nH]ccc23)s1)c1ccccc1 (stereo not shown) [GSK1323434],0

row,Structure (SMILES),%Inh [%]
1,COc1ccc(C2=C(Nc3cccc(O)c3)C(=O)NC2=O)cc1 [SB-390766],0
2,COC(=O)Nc1nc2ccc(Oc3ccc(NC(=O)Nc4cc(C(F)(F)F)ccc4F)cc3)cc2[nH]1.Cl [GW654607],0
3,O=C(Nc1n[nH]c2nc(-c3cccc(O)c3)ccc12)C1CC1 [SB-711805],0
4,N#Cc1cnc2cc(-c3cnc(CNCCN4CCOCC4)s3)ccc2c1Nc1ccc(Oc2ccccc2)cc1 [GW664114],0
5,CN(C)CCNS(=O)(=O)c1ccc(-c2ccnc3[nH]ccc23)cc1 [GSK977620],0
6,CN(C)c1ncnc2nc[nH]c12 [SKF-31736],0
7,COc1ccc(NC(=O)c2ccoc2)cc1-c1ccc(C(=O)NCC2CC2)cc1 [GW810437],10
8,O=C(Nc1c(F)cccc1F)c1cc(C(=O)c2ccccc2F)c[nH]1 [GSK1326180],9
9,Cn1cc(-c2cnc(N)c3c(-c4ccc5c(c4)CCN5C(=O)Cc4ccccc4)csc23)cn1 [GSK2593074],0
10,O=C(O)C(F)(F)F.O=c1[nH]ccc2nc(N[C@@H]3CCNC3)nc(Nc3cc(Cl)cc(Cl)c3)c12 [GSK2188764],0
11,CN(c1ccc(NC(=O)Nc2cccc(Cl)c2)cc1)c1ccnc(N)n1.Cl [GW830707],9
12,Cn1cc(-c2ccc3c(c2)CCN3C(=O)Cc2cc(F)cc(F)c2F)c2c(N)ncnc21 [GSK2634140],0
13,CC(C)(C)c1ccc(C(=O)Nc2cn3cc(-n4ccnc4)ccc3n2)cc1,0
14,CC(C)c1nc(-c2cccc(NS(=O)(=O)c3c(F)cccc3F)c2)c(-c2ccnc(Nc3ccc(N4CCOCC4)nc3)n2)s1.Cl [GSK1723980],83
15,O=C1NC(=O)C(c2ccccc2Cl)=C1Nc1cccc(Cl)c1 [SB-342409],70
16,CCn1c(-c2nonc2N)nc2c(-c3ccccc3)ncc(OCCCN)c21.O=C(O)C(F)(F)F.O=C(O)C(F)(F)F [GSK260205],0
17,COc1ccc(C)c(Nc2ccnc(Nc3ccc(-c4cnc[nH]4)cc3)n2)c1.Cl [GW784041],91.7
18,CN(c1ccc(F)c(NC(=O)c2cccc(OC(C)(C)C#N)c2Cl)c1)c1ccc2nc(NC(=O)C3CC3)sc2n1,0
